# Assay results: PubChem BioAssay (NCATS)
# Several values for one entry are separate records, joined by “and”; a condition that tells them apart may be missing. Equal values may be shown once. Results filed as inconclusive are left out. A call without a number means that no potency is given here. Activity calls are given as the source filed them. Unless noted, the call rests on the fitted dose curve; in most records, active means well fitted curve in the direction sought with a large enough effect; inconclusive means small, poorly fitted or top-dose-only effect, or another doubt; inactive means no such curve, though single readings can be large; an effect the other way counts as inactive or inconclusive.
# Tests used:
# [1] = qHTS for differential inhibitors of proliferation of Plasmodium falciparum line 7G8 (AID 1815);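 further: parasite growth measured after three days of incubation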; further: potency means the concentration at half of the fitted maximal effect
# [2] = qHTS for differential inhibitors of proliferation of Plasmodium falciparum line W2 (AID 1883); settings: Potency: Plasmodium falciparum W2 proliferation inhibition;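 further: parasites grown with compound for 72 h before lysis and staining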; further: potency means the concentration at half of the fitted maximal effect
# [3] = qHTS Assay for Modulators of Human Peripheral Myelin Protein 22 (PMP22) Expression/Activity (AID 1967; active means well fitted curve in the direction sought with a large enough effect in the signal ratio; the % refers to the signal ratio)
# Outline: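 Quantitative HTS in a mouse Schwann cell line expressing dual click beetle luciferases: Pmp22 promoter (green) and control EF-alpha promoter (red). After 24h treatment, corrected green/red signal ratio gave %Activity relative to untreated cells.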
# [4] = molecular target: RecQ-like DNA helicase BLM (Homo sapiens) (UniProt P54132); test: qHTS Validation Assay for Inhibitors of Bloom's syndrome helicase (BLM) (AID 2364); further: potency means the concentration at half of the fitted maximal effect
# RecQ-like DNA helicase BLM (Homo sapiens), sequence (P54132 whole entry, looked up): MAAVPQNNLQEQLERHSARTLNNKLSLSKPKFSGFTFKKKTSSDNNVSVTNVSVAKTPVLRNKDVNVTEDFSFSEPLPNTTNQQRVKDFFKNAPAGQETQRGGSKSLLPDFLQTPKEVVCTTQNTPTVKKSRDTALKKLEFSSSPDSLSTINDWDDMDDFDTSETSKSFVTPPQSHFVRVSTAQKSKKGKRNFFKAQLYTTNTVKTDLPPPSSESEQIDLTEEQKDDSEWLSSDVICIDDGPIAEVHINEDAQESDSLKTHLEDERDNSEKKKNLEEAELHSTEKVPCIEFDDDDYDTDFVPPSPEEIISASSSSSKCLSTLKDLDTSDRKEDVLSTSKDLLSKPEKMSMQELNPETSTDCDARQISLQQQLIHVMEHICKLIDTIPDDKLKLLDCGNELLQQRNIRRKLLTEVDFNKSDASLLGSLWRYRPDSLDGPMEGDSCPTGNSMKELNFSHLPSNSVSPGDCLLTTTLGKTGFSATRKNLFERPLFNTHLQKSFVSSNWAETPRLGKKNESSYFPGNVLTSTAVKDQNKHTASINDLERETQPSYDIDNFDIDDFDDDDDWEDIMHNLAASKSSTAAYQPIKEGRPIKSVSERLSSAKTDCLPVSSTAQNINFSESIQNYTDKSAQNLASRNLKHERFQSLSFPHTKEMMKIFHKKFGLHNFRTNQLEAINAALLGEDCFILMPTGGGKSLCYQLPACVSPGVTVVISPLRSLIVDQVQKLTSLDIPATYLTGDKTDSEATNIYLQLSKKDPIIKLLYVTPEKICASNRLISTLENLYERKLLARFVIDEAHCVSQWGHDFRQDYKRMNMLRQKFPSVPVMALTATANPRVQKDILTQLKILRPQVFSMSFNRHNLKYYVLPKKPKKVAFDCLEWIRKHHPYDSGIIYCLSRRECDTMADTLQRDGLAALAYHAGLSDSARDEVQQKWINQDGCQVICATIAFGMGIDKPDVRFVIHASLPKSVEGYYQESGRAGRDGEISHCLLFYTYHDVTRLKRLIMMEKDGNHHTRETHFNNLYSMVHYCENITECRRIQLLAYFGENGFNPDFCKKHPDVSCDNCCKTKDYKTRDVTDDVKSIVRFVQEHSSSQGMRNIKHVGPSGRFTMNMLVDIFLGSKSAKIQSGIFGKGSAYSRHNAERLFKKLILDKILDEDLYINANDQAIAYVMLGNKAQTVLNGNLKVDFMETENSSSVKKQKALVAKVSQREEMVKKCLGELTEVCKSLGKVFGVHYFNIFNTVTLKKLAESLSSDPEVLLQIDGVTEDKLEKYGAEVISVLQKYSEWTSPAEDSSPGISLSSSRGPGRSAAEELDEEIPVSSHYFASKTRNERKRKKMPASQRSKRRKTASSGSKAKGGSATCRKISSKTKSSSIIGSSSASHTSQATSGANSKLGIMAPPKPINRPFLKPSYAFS
# Outline: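 BLM 50 nM in 25 mM Tris-HCl pH 8.0, 5 mM NaCl, 2 mM MgCl2, 1 mM DTT, 0.01% Tween-20, 2.5 ug/ml poly(dI-dC); 15 min cpd preinc, RT. Start: 200 nM forked DNA + 2 mM ATP (final). TAMRA read, 2 reads 2 h apart.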
# [5] = molecular target: M-phase phosphoprotein 8 (Homo sapiens) (UniProt Q99549); test: qHTS Validation Assay for Inhibitors for MPP8 Chromodomain Interactions with Methylated Histone Tails (AID 488949); further: nearly all actives have a fitted effect of over 55% in size; further: potency means the concentration at half of the fitted maximal effect;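 on activity change, negative = inhibition: AlphaScreen signal from MPP8 chromodomain bound to biotinylated H3K9me3 peptide; top concentration of the series differs between compounds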
# M-phase phosphoprotein 8 (Homo sapiens), sequence (Q99549 whole entry, looked up): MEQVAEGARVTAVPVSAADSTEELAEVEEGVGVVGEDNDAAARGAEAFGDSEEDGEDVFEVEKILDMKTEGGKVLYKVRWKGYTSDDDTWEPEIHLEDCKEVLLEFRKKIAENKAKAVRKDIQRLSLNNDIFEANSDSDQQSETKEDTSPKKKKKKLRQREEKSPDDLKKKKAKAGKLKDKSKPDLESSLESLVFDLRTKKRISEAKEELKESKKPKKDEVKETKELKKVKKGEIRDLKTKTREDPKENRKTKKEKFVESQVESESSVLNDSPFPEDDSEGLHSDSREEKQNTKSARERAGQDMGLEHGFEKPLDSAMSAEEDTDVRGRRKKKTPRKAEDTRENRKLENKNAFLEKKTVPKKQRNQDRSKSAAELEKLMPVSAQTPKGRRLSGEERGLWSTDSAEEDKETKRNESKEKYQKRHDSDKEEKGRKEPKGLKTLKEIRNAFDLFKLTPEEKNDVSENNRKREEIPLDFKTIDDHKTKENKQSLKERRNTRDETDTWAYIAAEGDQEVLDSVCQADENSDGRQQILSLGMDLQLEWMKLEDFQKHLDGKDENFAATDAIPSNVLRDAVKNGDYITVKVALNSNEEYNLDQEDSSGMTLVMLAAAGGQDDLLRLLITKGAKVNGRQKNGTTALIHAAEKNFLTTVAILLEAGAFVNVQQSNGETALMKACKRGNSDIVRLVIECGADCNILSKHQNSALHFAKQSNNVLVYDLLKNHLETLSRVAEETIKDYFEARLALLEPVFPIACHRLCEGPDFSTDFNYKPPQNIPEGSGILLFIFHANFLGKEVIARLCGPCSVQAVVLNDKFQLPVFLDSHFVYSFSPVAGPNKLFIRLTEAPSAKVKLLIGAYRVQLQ
# Outline: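 Disruption of the preformed MPP8–trimethyl-H3K9 peptide complex (both 50 nM, 30 min, RT) is measured after 30 min compound exposure, using AlphaScreen proximity beads; aurintricarboxylic acid titration serves as plate control.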
# [6] = qHTS profiling for inhibitors of Plasmodium falciparum proliferation (AID 504749); further: nearly all actives have a fitted effect of over 60% in size; settings: P. falciparum in erythrocytes, SYBR Green DNA, 72 h, at 28.7 µM (top of the series)
# Outline: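 P. falciparum-infected erythrocytes (0.3% parasitemia, 2.5% hematocrit final) were exposed to compounds for 72 h at 37 C in 5% CO2, then lysed with SYBR Green buffer overnight at room temperature; parasite DNA fluorescence was normalized to artemisinin and DMSO controls.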
# [7] = qHTS Assay for Lipid Storage Modulators (AID 1519; calls by dose curve); settings: Drosophila S3 cells, BODIPY lipid droplet/cell ratio, laser cytometry, cells loaded with oleic acid
# Outline: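 Cells seeded at 5,000 per well were treated with compounds over a concentration series and loaded with oleic acid (400 uM, as added). Lipid droplet fluorescence (488 nm excitation, 500-530 nm channel) was read by laser-scanning cytometry and normalized to 20 uM Triacsin C.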
# [8] = molecular target: Cytochrome P450 1A2 (Homo sapiens) (UniProt P05177); test: p450-cyp1a2 (AID 410; calls by dose curve; further: potency means the concentration at half of the fitted maximal effect)
# Cytochrome P450 1A2 (Homo sapiens), sequence (P05177 whole entry, looked up): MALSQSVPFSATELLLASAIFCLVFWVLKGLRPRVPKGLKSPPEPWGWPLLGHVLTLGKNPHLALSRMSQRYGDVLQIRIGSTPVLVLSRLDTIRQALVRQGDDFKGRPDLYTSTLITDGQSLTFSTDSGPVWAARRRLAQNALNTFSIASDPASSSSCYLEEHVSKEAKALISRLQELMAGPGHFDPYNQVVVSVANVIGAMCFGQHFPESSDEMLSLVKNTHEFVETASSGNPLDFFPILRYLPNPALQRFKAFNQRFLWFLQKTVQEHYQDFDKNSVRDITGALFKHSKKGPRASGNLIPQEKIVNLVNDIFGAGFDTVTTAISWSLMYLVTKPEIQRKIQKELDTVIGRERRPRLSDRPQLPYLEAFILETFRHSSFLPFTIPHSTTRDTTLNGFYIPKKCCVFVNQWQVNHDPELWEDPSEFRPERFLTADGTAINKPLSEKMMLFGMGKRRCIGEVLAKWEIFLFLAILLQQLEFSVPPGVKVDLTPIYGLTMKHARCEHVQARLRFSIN
# Outline: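 Human CYP1A2 (20nM) demethylated Luciferin-ME at its Km (100uM) in 100mM KPO4. After 10 min compound preincubation, NADPH regeneration ran the reaction 60 min at room temperature. Luciferin was read by luminescence, normalized to 57 uM furafylline.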
# [9] = NFAT Signaling Pathway (AID 444; active means well fitted curve in either direction with a large enough effect, not every such curve was filed as active;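 further: carbachol stimulus at about its EC50 of 1 µM final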); settings: Jurkat NFAT-bla M1, carbachol, beta-lactamase ratio, 5 h; at 7.69 µM (top of the series) unless noted
# Outline: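 Jurkat cells carrying an NFAT-driven β-lactamase reporter and co-transfected muscarinic M1 receptor were treated with compound plus carbachol (1 uM final, an EC50 level) for 5 h at 37 °C. CCF4 loading followed for 1 h at RT; 460/530 nm ratio gave %activity.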
# [10] = Stat Signaling Pathway (AID 446; active means well fitted curve in either direction with a large enough effect, not every such curve was filed as active;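 further: ME-180 cervical cancer cells given 40 pM IL-6 alongside compound; SIE-controlled beta-lactamase reporter measured as 460/530 nm FRET emission ratio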); settings: ME-180 SIE beta-lactamase reporter, IL-6 stimulated, 5 h; at 7.69 µM (top of the series) unless noted
# Outline: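 IL-6/STAT signaling read in ME-180 cells via an SIE beta-lactamase reporter. Stimulus was 40 pM IL-6 (its AC50) for 5 hrs, so both activation and inhibition register.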
# [11] = molecular target: Glucocorticoid receptor (Homo sapiens) (UniProt P04150); test: GR-EFC Redistribution (AID 451; calls by dose curve; further: potency means the concentration at half of the fitted maximal effect); settings: CHO-K1 GR-EFC translocation, beta-gal luminescence, 2 h
# Glucocorticoid receptor (Homo sapiens), sequence (P04150 whole entry, looked up, the tested form may be a part): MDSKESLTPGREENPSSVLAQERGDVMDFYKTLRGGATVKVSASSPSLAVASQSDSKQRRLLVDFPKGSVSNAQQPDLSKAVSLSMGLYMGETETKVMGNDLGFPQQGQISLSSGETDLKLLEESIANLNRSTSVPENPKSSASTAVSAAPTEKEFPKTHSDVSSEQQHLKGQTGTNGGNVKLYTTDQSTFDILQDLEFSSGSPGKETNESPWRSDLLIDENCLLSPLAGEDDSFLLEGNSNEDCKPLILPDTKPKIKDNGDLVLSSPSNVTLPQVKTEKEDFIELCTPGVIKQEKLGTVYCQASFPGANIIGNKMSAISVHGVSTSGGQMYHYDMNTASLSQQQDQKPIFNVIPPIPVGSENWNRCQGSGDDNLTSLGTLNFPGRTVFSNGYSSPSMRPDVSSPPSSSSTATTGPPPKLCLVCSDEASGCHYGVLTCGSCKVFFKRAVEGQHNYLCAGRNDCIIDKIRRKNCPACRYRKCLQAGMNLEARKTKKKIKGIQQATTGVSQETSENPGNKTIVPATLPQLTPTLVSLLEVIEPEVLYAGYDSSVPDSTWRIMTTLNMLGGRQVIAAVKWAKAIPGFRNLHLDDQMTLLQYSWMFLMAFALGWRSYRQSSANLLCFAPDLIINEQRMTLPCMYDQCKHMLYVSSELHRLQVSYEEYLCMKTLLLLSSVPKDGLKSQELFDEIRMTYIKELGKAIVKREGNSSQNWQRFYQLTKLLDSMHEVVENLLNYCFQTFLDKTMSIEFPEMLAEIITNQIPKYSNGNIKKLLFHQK
# Outline: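 CHO-K1 cells stably expressing nuclear-localized β-gal enzyme acceptor and GR fused C-terminally to the enzyme donor fragment; ligand-driven nuclear translocation restores β-gal by complementation. Compounds titrated up to 46 uM final, 2 h at 37 °C; luminescence read.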
# [12] = molecular target: 3',5'-cyclic-AMP phosphodiesterase 4B (Homo sapiens) (UniProt Q07343); test: qHTS Assay for Inhibitors of PDE-IV (AID 607; active means well fitted activation curve with a large enough effect in the main read-out, with a control signal flat, not every such curve was filed as active)
# Outline: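 Live HEK293 cells with a modified cyclic nucleotide-gated (CNG) channel report intracellular cAMP via membrane-potential dye fluorescence (ex 535/em 590 nm). Endogenous PDE-IV was targeted. Compounds were tested at up to 22.9 uM final; RO 20-1724 100 uM served as control.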
# [13] = molecular target: Guanine nucleotide-binding protein G(i) subunit alpha-1 (Homo sapiens) (UniProt P63096); test: qHTS Assay for Inhibitors of RGS12 GoLoco Motif Activity (Green Fluorophore) (AID 879);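 further: negative values mean loss of peptide binding seen as reduced polarization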
# Guanine nucleotide-binding protein G(i) subunit alpha-1 (Homo sapiens), sequence (P63096 whole entry, looked up): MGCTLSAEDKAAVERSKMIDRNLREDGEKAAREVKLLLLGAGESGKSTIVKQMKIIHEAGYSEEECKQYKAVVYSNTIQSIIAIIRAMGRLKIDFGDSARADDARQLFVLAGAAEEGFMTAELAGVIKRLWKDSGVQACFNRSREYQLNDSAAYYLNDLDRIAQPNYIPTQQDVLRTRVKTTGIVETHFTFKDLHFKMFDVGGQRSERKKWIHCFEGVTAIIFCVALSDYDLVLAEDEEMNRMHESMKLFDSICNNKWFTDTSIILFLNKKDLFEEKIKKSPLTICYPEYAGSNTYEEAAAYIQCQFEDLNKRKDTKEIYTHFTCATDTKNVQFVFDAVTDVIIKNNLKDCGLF
# Outline: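 Fluorescence polarization assay: 50 nM Gαi1 with 10 nM FITC-labeled RGS12 GoLoco peptide in 10 mM Tris pH 7.5, 150 mM NaCl, 0.1 mM GDP, 0.05% NP40, 10 min at room temperature with compound.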
# [14] = molecular target: Pyruvate kinase PKM (Homo sapiens) (UniProt P14618); test: qHTS Assay for Activators of Human Muscle Pyruvate Kinase (AID 954; active means well fitted curve in the direction sought with a large enough effect, not every such curve was filed as active)
# Pyruvate kinase PKM (Homo sapiens), sequence (P14618 whole entry, looked up): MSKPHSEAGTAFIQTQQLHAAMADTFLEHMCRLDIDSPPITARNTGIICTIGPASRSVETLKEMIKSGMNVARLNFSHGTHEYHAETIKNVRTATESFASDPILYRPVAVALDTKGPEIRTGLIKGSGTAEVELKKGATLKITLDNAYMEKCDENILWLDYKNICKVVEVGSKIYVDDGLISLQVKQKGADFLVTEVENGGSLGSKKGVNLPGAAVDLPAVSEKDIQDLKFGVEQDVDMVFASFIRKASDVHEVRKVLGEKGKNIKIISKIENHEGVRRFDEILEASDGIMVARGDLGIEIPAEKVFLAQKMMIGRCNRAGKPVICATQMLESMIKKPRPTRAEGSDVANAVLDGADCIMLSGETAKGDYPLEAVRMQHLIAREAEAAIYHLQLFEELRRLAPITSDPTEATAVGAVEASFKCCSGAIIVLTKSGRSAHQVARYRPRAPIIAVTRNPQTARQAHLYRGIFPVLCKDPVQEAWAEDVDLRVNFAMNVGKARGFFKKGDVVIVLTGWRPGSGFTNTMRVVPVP
# Outline: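 Enzyme was run at intermediate activity so both inhibitors and activators could be detected. ATP formed from ADP and PEP by 0.1 nM human PKM2 during a 1 h room-temperature incubation was quantified by coupled luciferase luminescence.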
# [15] = molecular target: alpha-glucosidase (Oryza sativa, rice) (UniProt Q653V4); test: Counterscreen for Glucocerebrosidase Inhibitors: qHTS Assay for Rice alpha-Glucosidase at pH 5.0 (AID 997)
# Outline: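 Rice alpha-glucosidase (4 nM final) with 400 uM 4-methylumbelliferyl-alpha-D-glucopyranoside in citrate buffer pH 5.0, 20 min at room temperature, stopped at pH 10; fluorescence 365/440 nm, compounds 0.7 nM–77 uM, AC50 from Hill fits.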
# [16] = AP1 Signaling Pathway (AID 357; active means well fitted curve in either direction with a large enough effect, not every such curve was filed as active); settings: ME-180 (cervical carcinoma) AP-1-bla reporter, EGF-induced, beta-lactamase ratio, 5 h; at 7.69 µM (top of the series) unless noted
# Outline: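 AP-1-bla ME-180 cells with beta-lactamase reporter under AP-1 response element, stimulated with EC50 EGF; compounds titrated, 5 hours at 37 degrees Celsius. CCF4 read at 460/530 nm ratio; positive and negative modulators judged by AC50.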
# [17] = molecular target: Glucocorticoid receptor (Homo sapiens) (UniProt P04150); test: GR-GFP Redistribution (AID 450;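 active means compounds whose dose series gives a full or clear partial fitted curve of increased nuclear translocation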; further: potency means the concentration at half of the fitted maximal effect); settings: U2OS GR-GFP nuclear translocation, laser cytometry, 2 h
# [18] = molecular target: Ferritin light chain (Equus caballus) (UniProt P02791); test: qHTS Validation Assay for Identification of Novel General Anesthetics (AID 2323)
# Ferritin light chain (Equus caballus), sequence (P02791 2-175 limits assumed): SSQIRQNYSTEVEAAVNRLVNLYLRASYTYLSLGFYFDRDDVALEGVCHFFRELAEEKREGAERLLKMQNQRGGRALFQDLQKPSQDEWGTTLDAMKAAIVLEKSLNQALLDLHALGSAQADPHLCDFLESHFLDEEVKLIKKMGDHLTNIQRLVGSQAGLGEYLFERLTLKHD
# Outline: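 Apoferritin from horse spleen (10 uM) was mixed with 1-aminoanthracene at 50% saturation in PBS, then compounds were added. After 10 min at room temperature, fluorescence was read (ex 380 nm, em 535 nm) and normalized to free-probe and complex controls.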
structure (smiles),measurement,setting,value
N[C@H](Cc1ccc(O)c(O)c1)C(=O)O,Potency,[1],inactive
same,Potency,[2],inactive
same,outcome,[3],inactive
same,Potency,[4],28.2 µM (active)
same,Potency,[5],17.8 µM (active)
same,"activity, negative = inhibition",[6]; parasite line A,9.99% (inactive)
same,"activity, negative = inhibition",[6]; parasite line B,20.6% (inactive)
CC(=O)[C@@]1(O)CC[C@H]2C3CCC4=CC(=O)CC[C@]4(C)C3CC[C@@]21C (stereo not given in full),"activity change, negative = inhibition",[7]; at 57.5 µM (top of the series),1.08% (inactive)
same,max response,[7]; measured here: cell count channel max response,-12.2%
same,max response,[7]; measured here: lipid channel max response,-12.4%
same,outcome,[3],inactive
CC(C)CN(C)c1nc(N)c(C(=O)N=C(N)N)nc1Cl,Potency,[8],0.794 µM (active)
same,"activity change, negative = inhibition",[9],-14% [at 38 µM] (inactive)
same,"activity, negative = inhibition",[10],-2.92% [at 38 µM] (inactive)
same,Potency,[11],> 46 µM (inactive)
same,Potency,[12],inactive
same,outcome,[13],inactive
same,outcome,[14],inactive
same,outcome,[15],inactive
same,Potency,[1],11.2 µM (active)
same,Potency,[2],2.82 µM (active)
same,Potency,[4],inactive
OC[C@H]1O[C@@H](n2cnc3c(NC4CCCC4)ncnc32)[C@H](O)[C@H]1O,Potency,[4],inactive
same,Potency,[5],inactive
COC(=O)c1c(-c2cc(OC)c(OC)c(OC)c2)c2ccc(OCc3ccccn3)cc2c(=O)n1-c1ccc(N)cc1,"activity change, negative = inhibition",[16],-16.9% [at 38 µM] (inactive)
same,Potency,[8],inactive
same,"activity change, negative = inhibition",[9],10.6% [at 38 µM] (inactive)
same,"activity, negative = inhibition",[10],-8.64% [at 38 µM] (inactive)
same,Potency,[17],> 46 µM (inactive)
same,Potency,[11],> 46 µM (inactive)
same,outcome,[13],inactive
same,outcome,[14],inactive
same,outcome,[15],inactive
same,Potency,[1],0.891 µM (active)
same,Potency,[2],2.24 µM (active)
COc1cc2c(cc1OC)C(c1ccccc1)CN(C)CC2 (stereo not given),Potency,[2],7.94 µM (active)
same,outcome,[3],inactive
same,Potency,[4],inactive
same,"activity, negative = inhibition",[6]; parasite line A,-10.7% (inactive)
same,"activity, negative = inhibition",[6]; parasite line B,-13.2% (inactive)
CNc1ncnc2c1ncn2[C@@H]1O[C@H](CO)[C@H](O)[C@H]1O,Potency,[1],inactive
same,Potency,[2],inactive
COc1cc(=O)n(C)c2c(OCC(O)C(C)(C)O)cccc12 (stereo not given),Potency,[1],inactive
same,Potency,[2],inactive
same,outcome,[3],inactive
same,outcome,[18],inactive
C[C@H]1CC2[C@@H]3CCC4=CC(=O)C=C[C@]4(C)[C@@]3(Cl)[C@@H](O)C[C@]2(C)[C@@]1(O)C(=O)CO (stereo not given in full),outcome,[3],inactive
same,outcome,[18],inactive
same,Potency,[5],inactive
CC(C)(C)[C@]1(O)CCN2CC3c4ccccc4CCc4cccc(c43)[C@@H]2C1 (stereo not given in full),Potency,[1],5.62 µM (active) and 5.01 µM (active)
same,Potency,[2],2.82 µM (active) and 2.24 µM (active)
CN1CCc2cc(Cl)c(O)cc2C(c2ccccc2)C1 (stereo not given),Potency,[1],7.94 µM (active)
same,Potency,[2],4.47 µM (active)
same,outcome,[3],inactive
same,Potency,[4],inactive
